In PubChem BioAssay AID1159580 (chemical genetic matrix, 2015):
Hit rate of the full screen: of about 5,500 compounds, about 2,000 (36%) were called active. Inconclusive results (about 18%) are left out. Cut-off read from the data, not from the text of the source: active = normalized growth mostly below about 0.91 (no sharp cut-off); inconclusive = no clear call, values can overlap the other calls; inactive = mostly above about 0.92. The list shows a part of the results.

Test: chemical genetic growth profiling, strain panel (AID 1159580);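 note: tested at 20 µM; growth read once vehicle control cultures reached saturation at 30 °C; 1 = growth at the plate median or of vehicle wells; lower values mean less growth of the strain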
Conditions: S. cerevisiae deletion strains, growth OD

Measured: normalized growth

COc1ccccc1/C=C\C(=O)O
inactive: locus YAL013W, strain DEP1, active compounds read low 1.02 | locus YAL021C, strain ccr4, active compounds read low 1.01 | locus YAL026C, strain drs2, active compounds read low 1.01 | locus YAL030W, strain snc1, active compounds read low 0.988 | locus YBL061C, strain skt5, active compounds read low 1 | locus YBR009C, strain hhf1, active compounds read low 1 | locus YBR021W, strain FUR4, active compounds read low 1.02 | locus YBR023C, strain chs3, active compounds read low 1.01 | locus YBR171W, strain sec66, active compounds read low 0.996 | locus YBR229C, strain ROT2, active compounds read low 1.02 | locus YBR231C, strain swc5, active compounds read low 1.02 | locus YBR279W, strain paf1, active compounds read low 1 | locus YCL011C, strain gbp2, active compounds read low 0.99 | locus YCL016C, strain dcc1, active compounds read low 1.01 | locus YCL029C, strain bik1, active compounds read low 1.02 | locus YCL061C, strain MRC1, active compounds read low 0.993 | locus YCL069W, strain vba3, active compounds read low 0.996 | locus YCR088W, strain abp1, active compounds read low 0.996 | locus YDL005C, strain med2, active compounds read low 1 | locus YDL035C, strain GPR1, active compounds read low 1.08 | locus YDL040C, strain nat1, active compounds read low 0.994 | locus YDL074C, strain BRE1, active compounds read low 1.19 | locus YDL101C, strain DUN1, active compounds read low 1.01 | locus YDL185W, strain tfp1, active compounds read low 0.971 | locus YDL192W, strain arf1, active compounds read low 1.04 | locus YDR001C, strain nth1, active compounds read low 0.991 | locus YDR069C, strain doa4, active compounds read low 1.03 | locus YDR101C, strain arx1, active compounds read low 1.01 | locus YDR137W, strain rgp1, active compounds read low 0.955 | locus YDR159W, strain sac3, active compounds read low 1.03 | locus YDR162C, strain NBP2, active compounds read low 1.05 | locus YDR195W, strain ref2 1.07 | locus YDR297W, strain sur2, active compounds read low 0.994 | locus YDR318W, strain mcm21, active compounds read low 1.04 | locus YDR334W, strain swr1, active compounds read low 1.01 | locus YDR335W, strain msn5, active compounds read low 1 | locus YDR388W, active compounds read low 1 | locus YDR392W, strain spt3, active compounds read low 0.793 | locus YDR502C, strain sam2, active compounds read low 1.03 | locus YEL003W, strain gim4, active compounds read low 0.996 | locus YEL037C, strain rad23, active compounds read low 1 | locus YEL061C, strain CIN8 (second series), active compounds read low 0.992 | locus YER015W, strain faa2, active compounds read low 1.01 | locus YER016W, strain bim1, active compounds read low 1.01 | locus YER110C, active compounds read low 1.03 | locus YER111C, strain swi4, active compounds read low 0.993 | locus YER155C, strain BEM2 (second series), active compounds read low 0.949 | locus YER155C, strain BEM2, active compounds read low 1.01 | locus YER167W, strain BCK2, active compounds read low 1.01 | locus YFR010W, strain ubp6, active compounds read low 1.02 | locus YGL078C, strain dbp3, active compounds read low 1.02 | locus YGL086W, strain mad1, active compounds read low 1.01 | locus YGL167C, strain pmr1, active compounds read low 0.991 | locus YGL173C, strain kem1, active compounds read low 0.998 | locus YGL227W, strain vid30, active compounds read low 1 | locus YGL240W, strain doc1, active compounds read low 0.981 | locus YGL248W, strain PDE1, active compounds read low 1.08 | locus YGL253W, strain hxk2, active compounds read low 1.01 | locus YGR078C, strain PAC10, active compounds read low 1.06 | locus YGR135W, strain pre9, active compounds read low 1.04 | locus YGR252W, strain gcn5, active compounds read low 1.15 | locus YHR013C, strain ard1, active compounds read low 0.927 | locus YHR027C, strain rpn1, active compounds read low 1 | locus YHR030C, strain SLT2, active compounds read low 1.01 | locus YHR079C, strain IRE1 (second series), active compounds read low 1.03 | locus YHR094C, strain hxt1, active compounds read low 0.998 | locus YHR129C, strain ARP1, active compounds read low 1.03 | locus YHR142W, strain chs7, active compounds read low 0.971 | locus YHR200W, strain rpn10, active compounds read low 1.01 | locus YIL066C, strain RNR3, active compounds read low 1.03 | locus YIL073C, strain SPO22, active compounds read low 1.23 | locus YIL125W, strain kgd1, active compounds read low 1.01 | locus YIR030C, strain dcg1, active compounds read low 1.02 | locus YJL092W, strain hpr5, active compounds read low 1 | locus YJL095W, strain BCK1 (second series), active compounds read low 1.02 | locus YJL095W, strain BCK1, active compounds read low 1.07 | locus YJL115W, strain asf1, active compounds read low 1.02 | locus YJL129C, strain trk1, active compounds read low 0.989 | locus YJL134W, strain LCB3, active compounds read low 1.01 | locus YJL154C, strain vps35, active compounds read low 1.01 | locus YJL164C, strain tpk1, active compounds read low 0.992 | locus YJL166W, strain qcr8, active compounds read low 0.98 | locus YJL168C, strain set2, active compounds read low 1.04 | locus YJL187C, strain SWE1 (second series), active compounds read low 1.04 | locus YJL187C, strain SWE1, active compounds read low 0.991 | locus YJR043C, strain POL32, active compounds read low 1.05 | locus YJR075W, strain HOC1, active compounds read low 1.02 | locus YKL009W, strain mrt4, active compounds read low 1.03 | locus YKL068W, active compounds read low 1.01 | locus YKL085W, strain MDH1 (second series), active compounds read low 0.99 | locus YKL085W, strain MDH1, active compounds read low 0.99 | locus YKL160W, strain elf1, active compounds read low 0.986 | locus YKR001C, strain vps1, active compounds read low 1.07 | locus YKR026C, strain gcn3, active compounds read low 1 | locus YKR091W, strain srl3, active compounds read low 0.995 | locus YLL001W, strain dnm1, active compounds read low 0.993 | locus YLL026W, active compounds read low 1 | locus YLL041C, strain sdh2, active compounds read low 0.999 | locus YLR027C, strain aat2, active compounds read low 1.01 | locus YLR039C, strain RIC1, active compounds read low 1.22 | locus YLR058C, strain SHM2, active compounds read low 1.04 | locus YLR102C, strain apc9, active compounds read low 1.01 | locus YLR221C, strain rsa3, active compounds read low 0.988 | locus YLR258W, strain gsy2, active compounds read low 0.987 | locus YLR262C, strain YPT6 (second series), active compounds read low 0.932 | locus YLR268W, strain sec22, active compounds read low 1.05 | locus YLR320W, strain mms22, active compounds read low 0.942 | locus YLR330W, strain CHS5, active compounds read low 1.03 | locus YLR342W, strain FKS1 (second series), active compounds read low 1.05 | locus YLR342W, strain FKS1, active compounds read low 0.996 | locus YLR357W, strain rsc2, active compounds read low 1.02 | locus YLR370C, strain arc18, active compounds read low 1 | locus YLR371W, strain rom2, active compounds read low 1.02 | locus YLR384C, strain iki3, active compounds read low 1.03 | locus YLR418C, strain cdc73, active compounds read low 1.15 | locus YML016C, strain PPZ1, active compounds read low 1.01 | locus YML032C, strain rad52, active compounds read low 1.03 | locus YML120C, strain ndi1, active compounds read low 0.994 | locus YML124C, strain tub3, active compounds read low 1.02 | locus YMR058W, strain fet3, active compounds read low 0.999 | locus YMR078C, strain ctf18, active compounds read low 1.02 | locus YMR125W, strain sto1, active compounds read low 1 | locus YMR129W, active compounds read low 0.993 | locus YMR205C, strain PFK2, active compounds read low 0.928 | locus YMR223W, strain ubp8, active compounds read low 1.03 | locus YMR231W, strain pep5, active compounds read low 1.01 | locus YMR307W, strain GAS1, active compounds read low 1.25 | locus YNL067W, strain RPL9B, active compounds read low 1.01 | locus YNL071W, strain lat1, active compounds read low 0.966 | locus YNL153C, strain GIM3, active compounds read low 1.06 | locus YNL209W, strain ssb2, active compounds read low 1.01 | locus YNL233W, strain BNI4, active compounds read low 1.08 | locus YNL248C, strain rpa49, active compounds read low 1 | locus YNL250W, strain rad50, active compounds read low 1.02 | locus YNL271C, strain bni1, active compounds read low 1.01 | locus YNL298W, strain CLA4, active compounds read low 1.03 | locus YNL307C, strain MCK1, active compounds read low 1.02 | locus YNL322C, strain KRE1 (second series), active compounds read low 0.999 | locus YNR049C, strain mso1, active compounds read low 1 | locus YNR052C, strain pop2, active compounds read low 1.03 | locus YOL006C, strain TOP1, active compounds read low 1.32 | locus YOL012C, strain htz1 1.02 | locus YOL147C, strain pex11, active compounds read low 1.02 | locus YOR001W, strain rrp6, active compounds read low 0.979 | locus YOR061W, strain CKA2, active compounds read low 1.02 | locus YOR069W, strain VPS5, active compounds read low 1.02 | locus YOR070C, strain gyp1, active compounds read low 1 | locus YOR080W, strain dia2, active compounds read low 1.01 | locus YOR083W, strain WHI5, active compounds read low 0.994 | locus YOR106W, strain vam3, active compounds read low 0.995 | locus YOR136W, strain idh2, active compounds read low 1.02 | locus YOR144C, strain elg1, active compounds read low 1.02 | locus YOR184W, strain ser1, active compounds read low 1.05 | locus YOR265W, strain rbl2, active compounds read low 0.994 | locus YOR270C, strain vph1, active compounds read low 0.843 | locus YOR290C, strain snf2, active compounds read low 0.952 | locus YOR316C, strain cot1, active compounds read low 1.01 | locus YPL051W, strain arl3, active compounds read low 0.992 | locus YPL078C, strain atp4, active compounds read low 0.987 | locus YPL106C, strain sse1, active compounds read low 0.987 | locus YPL240C, strain hsp82, active compounds read low 1 | locus YPR119W, strain clb2, active compounds read low 1.02 | locus YPR141C, strain kar3, active compounds read low 0.999 | locus YPR163C, strain tif3, active compounds read low 1.02 | locus YPR167C, strain met16, active compounds read low 1.03 | strain wtn01, active compounds read low 1.03
